Assay results from PubChem BioAssay AID720602 (Broad Institute, 2013).
Potency and affinity values are given separately. Calls of active or inactive are those of the source.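 The calls were made as follows: active = signal drop at all three exposure times, half-maximal concentration at most twice the top valid dose; inconclusive = exposure times give differing calls; inactive = inactive at every exposure time.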

Assay: LOX IMVI melanoma cell viability loss, dose response, HRAS target identification, CellTiter-Glo ATP luminescence, 8/24/48 h, dry powder (AID 720602)

**Q.** For `CCC(=O)N(c1ccc(OC)c(Cl)c1)C(C(=O)NCCc1ccccc1)c1cccs1` (configuration not stated), which outcome is on record?
**A.** The outcome was “inactive”.

**Q.** With `Cc1onc(C(=O)N2CCN(C(c3ccncc3)c3ccncc3)CC2)c1[N+](=O)[O-]` as the compound, how does the outcome read?
**A.** Its outcome is “inactive”.
